In PubChem BioAssay (NCI):
About 83,000 compounds went through this panel and 20% of them were active in at least one assay; those are over-represented in the sample as a whole.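 Plates (96-well) were seeded with cells, treated with compound at one concentration, and incubated for 48 hours before percent growth was determined.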 Unmarked numbers belong to inactive results. The source made the active and inactive calls. Rule for the calls: active = growth percent below 10; inactive = the rest.

Experiments:
Test in all cases: NCI-60 one-dose screen, 48 h (100 = growth as untreated, 0 = no growth, -100 = all killed)
Details in all cases: 10 µM
786-0 renal = tested on: 786-0 renal
MALME-3M melanoma = tested on: MALME-3M melanoma
MDA-MB-231 breast = tested on: MDA-MB-231 breast
SF-268 CNS = tested on: SF-268 CNS
SF-295 CNS = tested on: SF-295 CNS
UACC-257 melanoma = tested on: UACC-257 melanoma
UACC-62 melanoma = tested on: UACC-62 melanoma
SK-MEL-28 melanoma = tested on: SK-MEL-28 melanoma
SK-MEL-2 melanoma = tested on: SK-MEL-2 melanoma
SN12C renal = tested on: SN12C renal
TK-10 renal = tested on: TK-10 renal
ACHN renal = tested on: ACHN renal
CAKI-1 renal = tested on: CAKI-1 renal
A498 renal = tested on: A498 renal
OVCAR-8 ovarian = tested on: OVCAR-8 ovarian
OVCAR-5 ovarian = tested on: OVCAR-5 ovarian
IGROV1 ovarian = tested on: IGROV1 ovarian
OVCAR-3 ovarian = tested on: OVCAR-3 ovarian
HS 578T breast = tested on: HS 578T breast
NCI/ADR-RES ovarian = tested on: NCI/ADR-RES ovarian

Row | Structure (SMILES) | growth (786-0 renal) [%] | growth (MALME-3M melanoma) | growth (MDA-MB-231 breast) | growth (SF-268 CNS) [%] | growth (SF-295 CNS) [%] | growth (UACC-257 melanoma) [%] | growth (UACC-62 melanoma) | growth (SK-MEL-28 melanoma) | growth (SK-MEL-2 melanoma) | growth (SN12C renal) [%] | growth (TK-10 renal) [%] | growth (ACHN renal) [%] | growth (CAKI-1 renal) [%] | growth (A498 renal) | growth (OVCAR-8 ovarian) [%] | growth (OVCAR-5 ovarian) [%] | growth (IGROV1 ovarian) [%] | growth (OVCAR-3 ovarian) [%] | growth (HS 578T breast) [%] | growth (NCI/ADR-RES ovarian)
1 | Cn1cc(-c2nnc(N)nc2-c2c[nH]c3ccc(F)cc23)c2cc(Br)cnc21 | 48 | 106% | 56.1% | 60.1 | 41 | 99.6 | 50.8% | 52.4% | 71% | 72.3 | 45.5 | 47 | 37.4 | 47.1% | 71.5 | 83.3 | 50.4 | 57.5 | 52 | 68.1%
2 | Cc1cc(N=C2NC(=O)S/C2=C\c2ccc(F)cc2)n[nH]1 | 10.3 | -7% (active) | 9.79% (active) | 29 | 12.1 | 19.6 | -19.6% (active) | -7.09% (active) | 11% | 22.8 | 32.7 | 27.4 | 21.2 | 64% | 12.2 | 31 | 25.3 | 20.2 | 10 | 9.56% (active)
3 | O=C(Nc1ccc(OCC(=O)c2ccc(Cl)cc2)cc1)Nc1ccc(Cl)c(C(F)(F)F)c1 | 26 | 27.4% | 48.1% | 46.5 | 27.5 | 19.8 | 18.1% | 32.7% | -35.4% (active) | 58 | 71.9 | 16.8 | 41.1 | 0.685% (active) | 30.1 | 61.2 | 39.9 | 34 | 18 | 57.6%
4 | COc1ccc(C2OC[C@@]3(C)C4CC[C@]5(C)C(CC=C6C7CC(C)(C)CC[C@]7(C(=O)O)CC[C@]65C)[C@@]4(C)C[C@@H](O)[C@@H]3O2)cc1 (stereo not given in full) | 94.8 | 99.3% | 110% | 88.8 | 94.3 | 96.3 | 85.3% | 103% | 102% | 82 | 76 | 56.8 | 73.5 | 102% | 73.2 | 108 | 101 | 74.1 | 85.3 | 87.1%
5 | CC1(C)CC(=O)C2=C(C1)N(Cc1ccc(C(=O)O)cc1)C1=C(C(=O)CC(C)(C)C1)C2c1ccc(Cl)cc1 | 95.5 | 105% | 106% | 106 | 99.4 | 101 | 89.9% | 119% | 97.6% | 103 | 92.2 | 116 | 90.5 | 95.8% | 105 | 106 | 107 | 112 | 105 | 95.3%
6 | COc1ccc(C2c3sc4ccc(C)cc4c3Oc3nc[nH]c(=O)c32)cc1 (stereo not given) | 103 | 84.8% | 83.6% | 89.7 | 107 | 88.2 | 59.2% | 80.9% | 68.8% | 91.7 | 137 | 106 | 60 | 119% | 98.1 | 113 | 83.6 | 89 | 78.5 | 65.4%
7 | Cc1ccc2c(c1)C(=O)/C(=C/c1c[nH]c3ccccc13)S2 | 63.9 | 91.9% | 59.7% | 44.9 | 73.2 | 72.4 | 54.4% | 65.2% | 99.7% | 51.2 | 105 | 58.2 | 37.1 | 127% | 55.3 | 87 | 59.8 | 42.7 | 55.6 | 71.6%
8 | CC1(C)CC[C@]2(C(=O)O)CC[C@]3(C)C(=CCC4[C@@]5(C)C[C@@H](O)[C@@H]6OC(c7cccc(F)c7)OC[C@@]6(C)C5CC[C@]43C)C2C1 (stereo not given in full) | 59.3 | 70% | 60.7% | 55.6 | 42.7 | 67.8 | 49.7% | 66% | 51.1% | 28.2 | 32.4 | 17.6 | 49 | 78.7% | 31.7 | 73.2 | 75.4 | 37.9 | 66.4 | 43.7%
